Measured values published in paper PMC4336329 (PLoS ONE, 2015).
Hit rate of the full screen: of about 310,000 compounds, about 14,000 (4.5%) showed an effect of 50% or more. Effects have a minus sign here. What follows is part of a selection rich in strong results, with near analogues and random picks from the rest.

Target: human ether-à-go-go-related gene (hERG) potassium channel (human, UniProt Q12809)
Experiment: primary screen, population patch clamp on CHO cells stably expressing hERG; higher = less effect of the substance
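Note: peak tail current of the secondary pulse compared with the same well before compound.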

Chain of human ether-à-go-go-related gene (hERG) potassium channel (Q12809 whole entry, looked up): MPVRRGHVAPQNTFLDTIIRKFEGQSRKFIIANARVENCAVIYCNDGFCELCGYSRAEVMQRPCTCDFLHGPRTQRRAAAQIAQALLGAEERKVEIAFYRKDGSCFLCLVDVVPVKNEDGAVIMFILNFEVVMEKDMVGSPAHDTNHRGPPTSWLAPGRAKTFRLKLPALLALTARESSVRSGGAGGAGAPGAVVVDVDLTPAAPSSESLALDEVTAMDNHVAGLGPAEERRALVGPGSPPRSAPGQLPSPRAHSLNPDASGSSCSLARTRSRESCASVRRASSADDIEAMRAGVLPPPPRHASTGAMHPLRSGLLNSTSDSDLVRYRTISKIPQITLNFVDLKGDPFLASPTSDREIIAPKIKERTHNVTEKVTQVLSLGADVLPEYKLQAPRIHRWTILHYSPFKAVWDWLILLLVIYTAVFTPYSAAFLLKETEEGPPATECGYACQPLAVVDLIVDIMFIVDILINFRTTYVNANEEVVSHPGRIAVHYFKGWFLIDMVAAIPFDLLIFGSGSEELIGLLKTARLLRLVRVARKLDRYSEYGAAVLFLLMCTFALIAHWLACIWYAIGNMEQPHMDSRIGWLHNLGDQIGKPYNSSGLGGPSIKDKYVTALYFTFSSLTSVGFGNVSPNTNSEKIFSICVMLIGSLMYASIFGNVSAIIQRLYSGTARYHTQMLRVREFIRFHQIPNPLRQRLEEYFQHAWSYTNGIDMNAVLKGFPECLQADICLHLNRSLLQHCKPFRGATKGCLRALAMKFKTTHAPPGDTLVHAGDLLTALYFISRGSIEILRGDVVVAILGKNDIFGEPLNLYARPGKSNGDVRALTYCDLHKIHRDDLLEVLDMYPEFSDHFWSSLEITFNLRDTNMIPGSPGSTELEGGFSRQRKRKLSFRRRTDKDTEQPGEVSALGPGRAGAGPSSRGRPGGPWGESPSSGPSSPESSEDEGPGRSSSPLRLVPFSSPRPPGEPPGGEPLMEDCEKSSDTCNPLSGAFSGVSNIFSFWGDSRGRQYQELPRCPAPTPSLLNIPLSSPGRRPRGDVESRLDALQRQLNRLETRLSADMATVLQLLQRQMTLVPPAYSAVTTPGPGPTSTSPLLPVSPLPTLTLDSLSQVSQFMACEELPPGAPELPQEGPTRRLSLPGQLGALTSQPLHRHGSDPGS

Point of comparison: `CC1CN(c2ccc(C(F)(F)F)cc2[N+](=O)[O-])CCN1S(C)(=O)=O` (stereo not shown), “hERG current change (%, negative = inhibition) at 10uM” value -56.9%. Against it:
- Cc1nc2c(-c3ccc(F)cc3)cnn2c(N)c1-c1ccc(F)cc1 — higher, 23.3%
- CCOC(=O)C1CCCN(C(=O)c2cn(CC)c3ccc(S(=O)(=O)N(C)C)cc3c2=O)C1 (stereo not shown) — higher, 11.9%
- COc1ccc2nc(NC(=O)C3CCN(S(=O)(=O)c4cccc5nsnc45)CC3)sc2c1 — higher, 0.473%
- C=CCn1c(SCC(=O)Nc2ccc(NC(=O)c3ccco3)c(OC)c2)nnc1-c1ccncc1 — higher, -6.37%
- CCCCCCn1nc(C(=O)N(CCOC)c2c(N)n(CCCC)c(=O)[nH]c2=O)c2ccccc2c1=O — higher, -1.87%
- CCCCCn1nc(C(=O)N(CC(C)C)c2c(N)n(CCCC)c(=O)[nH]c2=O)c2ccccc2c1=O — lower, -76.6%
- CCCCN(C(=O)c1ccc([N+](=O)[O-])s1)c1c(N)n(CC(C)C)c(=O)[nH]c1=O — higher, 5.29%
- CCCCCn1nc(C(=O)N(CCOC)c2c(N)n(CCCC)c(=O)[nH]c2=O)c2ccccc2c1=O — higher, -3.44%
- CCCCN(C(=O)c1ccc([N+](=O)[O-])s1)c1c(N)n(CCCC)c(=O)[nH]c1=O — higher, -12.9%
- CCCCn1c(N)c(N(CCC(C)C)C(=O)c2ccc([N+](=O)[O-])s2)c(=O)[nH]c1=O — higher, -51.1%
- CCCCCCn1nc(C(=O)N(CC(C)C)c2c(N)n(CCCC)c(=O)[nH]c2=O)c2ccccc2c1=O — higher, -51.9%
- CCCCn1nc(C(=O)N(CCOC)c2c(N)n(CCCC)c(=O)[nH]c2=O)c2ccccc2c1=O — higher, 6.16%
- CCCCn1c(N)c(N(CCOC)C(=O)c2nn(CC)c(=O)c3ccccc23)c(=O)[nH]c1=O — higher, 6.82%
- O=S(=O)(Nc1ccc(-n2cnnn2)cc1)c1ccc(Cl)cc1 — higher, -18.2%
- CCO[C@H]1OC(C(=O)N2CCOCC2)=C[C@@H](C2CC2)[C@@H]1CCCO — higher, 19.9%
- Cc1ccc(NC(=O)Nc2sc(=S)n(C)c2C)cc1 — higher, 15.4%
- C=CCNC(=S)NCC1COc2ccccc2O1 (stereo not shown) — higher, 19.6%
- O=[N+]([O-])c1cc(C(F)(F)F)ccc1N1CCC(O)CC1 — higher, 0.342%
- O=C(C1CCC1)N1CCN(c2ccc(C(F)(F)F)cc2[N+](=O)[O-])CC1 — lower, -64%
- NC(=O)C1CCN(c2ccc(C(F)(F)F)cc2[N+](=O)[O-])CC1 — higher, -20.1%
- CC1CN(c2ccc(Cl)cc2[N+](=O)[O-])CCN1S(C)(=O)=O (stereo not shown) — higher, -41.2%
- CC1CN(c2ccc([N+](=O)[O-])cc2Cl)CCN1S(C)(=O)=O (stereo not shown) — higher, -47.2%
- O=[N+]([O-])c1ccc(Oc2cnc3ccccc3n2)cc1 — higher, 7.44%
- COc1ccccc1NC(=O)Nc1nc(CC(=O)Nc2cc(F)ccc2F)cs1 — higher, -2.13%
- CC(C)(C)n1nnnc1C(c1ccc(F)cc1)N(Cc1ccc(F)cc1)Cc1ccco1 (stereo not shown) — higher, 1.97%
- CCN1C(=O)C(CC(=O)Nc2ccc(OC)cc2)N(CCc2ccc(OC)cc2)C1=S (stereo not shown) — higher, -1.17%
- O=C(c1ccc2n[nH]nc2c1)N1CCN(c2ccc(C(F)(F)F)cn2)CC1 — higher, -26.7%
- O=C(CN1CCN(c2ccc(C(F)(F)F)cn2)CC1)Nc1ccc2c(c1)OCO2 — higher, -14%
- O=C(c1ccc2c(c1)OCO2)N1CCN(c2cccc(C(F)(F)F)c2)CC1 — higher, -53.8%
- O=C(c1ccc([N+](=O)[O-])s1)N1CCN(c2ccccn2)CC1 — higher, -20.4%
- O=C(CN1CCN(c2ncccn2)CC1)NCc1ccc2c(c1)OCO2 — higher, 20.4%
- Cc1ccc(C(=O)N2CCN(c3ccc(C(F)(F)F)cn3)CC2)cc1 — higher, -0.62%
- O=C(c1ccc2ccccc2c1)N1CCN(c2ccc(C(F)(F)F)cn2)CC1 — higher, -2%
- O=C(c1ccc2c(c1)OCO2)N1CCN(c2ccccc2)CC1 — higher, -10.9%
- O=C(Nc1ccc2c(c1)OCO2)N1CCN(c2cccc(C(F)(F)F)c2)CC1 — higher, -1.15%
- O=C(c1ccc([N+](=O)[O-])s1)N1CCN(c2ccc(C(F)(F)F)cn2)CC1 — lower, -67.5%
- O=C(c1ccc2c(c1)OCO2)N1CCN(c2ccc(C(F)(F)F)cn2)CC1 — higher, -55.6%
- O=C(CN1CCN(c2ccc(C(F)(F)F)cn2)CC1)NCc1ccc2c(c1)OCO2 — lower, -65.3%
- CC(C)c1ccc(NC(=S)NCCc2c[nH]c3ccccc23)cc1 — higher, 10.8%
- Cc1nc2ccc(NC(=O)[C@@H](NC(=O)c3c(F)cccc3F)C(C)C)cc2s1 — higher, 1.84%
- O=C(NCCN1CCOCC1)C1CCN(Cc2ccccc2O)CC1 — higher, 19.2%
- O=C1CSC(c2cccs2)N1c1ccccc1 (stereo not shown) — higher, 15%
- Cn1nnnc1SCc1nc2scc(-c3ccccc3)c2c(=O)[nH]1 — higher, -3.59%
- CC(C)(C)NS(=O)(=O)c1ccc(CCC(=O)NCc2ccco2)cc1 — higher, 2.7%
- COc1ccc(N2CCN(C(=O)COC(=O)c3ccc(-n4nc(C)cc4C)cc3)CC2)cc1 — higher, -1.95%
